HT1080 IDH1KD tx: toxicity to HT-1080 IDH1 knockdown cells (counter line). HT-1080 IDH1 knockdown viability, ATP luminescence, 48 h. Potency, µM (doses to about 46.1 µM), without a hit: top-dose activity, negative = toxicity, most hits filed as cytotoxic. hit rate 2% among 360,000. AID 686971;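 further: 0% = DMSO wells and -100% = cell-free medium wells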
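IDH1KD HT-1080 cells, 750/well, RPMI + 5% FBS; compound pinned after 2 h settling; 48 h, 37 °C; CellTiter-Glo luminescence; % activity normalised to DMSO and no-cell wells; curves fitted, classed by r2 and efficacy.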
HT1080NT lethal: kills 2HG-producing HT-1080-NT fibrosarcoma cells | Potency, µM (highest dose often 46.1 µM), for inactives: top-dose activity, negative = less viability, hits mostly cytotoxic | hit rate 1.6% among 360,000 | AID 686970 | HT-1080-NT fibrosarcoma viability, CellTiter-Glo ATP luminescence, 48 h;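 further: NT is the 2HG producing partner of a matched IDH1 knockdown line; 0% = DMSO-treated cells and -100% = media-only wells without cells; nearly all actives have a fitted effect of over 55% in size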
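HT-1080-NT; 750 cells/well; 5% FBS RPMI; 48 h compound, 37 degrees C; CellTiter-Glo luminescence; curve fitting and curve-class assignment.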
KB-V1 MDR tox: KB-V1 MDR subline cytotoxicity | KB-V1 MDR cells viability, CellTiter-Glo, 72 h | hit rate 3.4% among 400,000 | Potency, µM (doses to about 46.1 µM), usual class: cytotoxic; further: nearly all actives have a fitted effect of over 60% in size
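qHTS viability screen in drug-selected KB-V1 MDR cells: 72 h compound treatment at 37 degrees C, ATP luminescence end point.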
TDP1 cell noCPT: qHTS for Inhibitors of human tyrosyl-DNA phosphodiesterase 1 (TDP1): qHTS in cells in absence of CPT; DT40 Tdp1-/- hTDP1 cells, no CPT, ATP luminescence, 48 h; Potency, µM (doses to about 46.2 µM), inactives show top-dose activity change, negative = growth inhibition, hits mostly inhibitors; hit rate 15% among 420,000; AID 686978, 2013; further: nearly all actives have a fitted effect of over 55% in size
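Growth kinetics read by CellTiter-Glo luminescence after ≥48 hr at 37 °C. Cells: DT40 Tdp1-/- stably carrying human TDP1, 400 per well, compound exposure in the absence of CPT (DMSO vehicle).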
TDP1 cell CPT: DT40-hTDP1 cell growth loss with CPT; chicken DT40 Tdp1-/-;hTDP1 cells + 20 nM CPT, ATP luminescence, 48 h; hit rate 12% among 420,000; AID 686979; Potency, µM (doses to about 46.2 µM), for the others: at the highest dose activity change, negative = growth inhibition, most hits filed as inhibitors; further: nearly all actives have a fitted effect of over 55% in size
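Chicken DT40 Tdp1-/- cells complemented with human TDP1, 400 cells/well, exposed to compounds plus 20 nM camptothecin for at least 48 h at 37 C; viability read as ATP content by CellTiter-Glo luminescence.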
KB-3-1 cytotox: KB-3-1 parental cell cytotoxicity; KB-3-1 viability, CellTiter-Glo ATP luminescence, 72 h; Potency, µM (doses to about 46.1 µM), usual class: cytotoxic; hit rate 1.4% among 400,000; AID 1347075; further: nearly all actives have a fitted effect of over 60% in size
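Screening of KB-3-1 cells (DMEM, 10% FBS, phenol-red free) ran from lowest to highest compound concentration; after 72 h at 37 °C viability was read luminescently and curves fitted.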
Active calls of the source: *; i = inactive; ? = inconclusive; . = no result given; [ ] = remark or other dose. Only some compounds are listed: those with a hit (about 19% of all), similar ones and a draw of the others. The call rests on the fitted dose curve; in most records, active means well fitted curve in the direction sought with a large enough effect; inconclusive means small, poorly fitted or top-dose-only effect, or another doubt; inactive means no such curve, though single readings can be large; an effect the other way counts as inactive or inconclusive. Unless noted, on the % scale 0 is the no-effect control and ±100 the full control effect; potency means the concentration at half of the fitted maximal effect.

SMILES | HT1080 IDH1KD tx | HT1080NT lethal | KB-V1 MDR tox | TDP1 cell noCPT | TDP1 cell CPT | KB-3-1 cytotox
CCOC(=O)c1ccc(NC(=O)C2CC(O)CN2S(=O)(=O)c2ccc(C)cc2)cc1 (stereo not given) | 0.7% | -4.8% | i | ? | -25.1% | i
CCC(=O)Nc1cccc2c1C(=O)N(C)C2=O | -1.6% | 1.1% | i | -13.9% | -12.3% | i
N#Cc1ccc(CN2CCN(C(=O)CNS(=O)(=O)c3ccc4c(c3)OCCCO4)CC2)cc1 | 0.0% | -2.5% | i | -22.5% | -19.7% | i
CC(Sc1nc2ccccc2s1)C(=O)NC1CCCc2ccccc21 (stereo not given) | -1.4% | -3.4% | 20.6µM* | 23.1µM* | ? | i
Cc1cccc(N2CCN(C(=O)C3CCN(S(=O)(=O)c4cccc5cccnc45)CC3)CC2C)c1 (stereo not given) | -9.8% | -12.5% | i | 18.4µM* | 13µM* | i
Cc1ccccc1CN1C(=O)c2ccccc2Sc2ccc(C(=O)N3CCCC3)cc21 | . | . | . | 16.4µM* | 20.6µM* | .
CCOc1ccccc1OCCN1CCC(Cc2ccccc2)CC1 | -17.2% | -2.7% | i | ? | -19.4% | i
Cc1cc(Oc2ccc(=O)n(C)n2)nc(SCc2ccccc2)n1 | 0.2% | -13.4% | i | -4.8% | -12.0% | i
COC(=O)c1c(-c2cccc3ccccc23)csc1NC(=O)Cc1ccc(OC)c(OC)c1 | ? | -24.4% | i | 11.6µM* | 25.9µM* | ?
COc1ccccc1CC(=O)N(CCC#N)CCC#N | 20.0% | 8.0% | i | -3.4% | -1.0% | i
CC(C)CCC(CCN1CCCC1)c1ccc2c(c1)OCO2 (stereo not given) | -15.7% | -10.5% | i | ? | ? | i
COc1ccc(C2C(C#N)=C(N)Oc3c2oc(CO)cc3=O)cc1 (stereo not given) | -3.2% | 3.0% | i | 31.2% | -13.1% | i
Cc1cc(C)c(C(=O)COC(=O)Cn2c(C)csc2=O)cc1C | 10.2% | 6.2% | ? | -0.2% | 4.5% | ?
CN(Cc1ccco1)C(=O)c1cc(NC(=O)C2CCC2)c2c(c1)nc(-c1ccncc1)n2C | . | . | . | -17.7% | ? | .
CC(C)n1nc(C(=O)Nc2cccc(S(=O)(=O)NCc3ccco3)c2)c2ccccc2c1=O | -6.1% | -12.8% | 20.6µM* | ? | ? | ?
O=C(Nc1nccs1)C1Cc2ccccc2CN1S(=O)(=O)c1ccc(F)cc1 (stereo not given) | -6.3% | 1.5% | i | 14.6µM* | ? | i
COc1ccc(NC(=O)NNC(=O)COc2ccc([N+](=O)[O-])c(C)c2)cc1OC | -0.9% | 0.5% | i | -2.3% | 5.8% | i
CCOc1cccc(-c2c(C(=O)N/N=C(\C)c3cccnc3)nnn2-c2nonc2N)c1 | 1.1% | 1.5% | i | 3.2% | -3.2% | i
CCN(CC(=O)Nc1ccccc1C(F)(F)F)C(=O)CCOc1ccc(C)cc1 | -9.4% | -11.0% | ? | ? | -3.5% | i
CCN1CCCC1CNC(=O)c1ccc(Sc2ccccc2Cl)c([N+](=O)[O-])c1 (stereo not given) | ? | 25.9µM* | i | ? | ? | i
Cc1cccc(C)c1-n1nnnc1C(c1ccccc1OC(F)(F)F)N1CCN(C/C=C/c2ccccc2)CC1 (stereo not given) | ? | -24.0% | ? | 20.6µM* | ? | i
CCc1cc2c(COC(=O)c3cc(S(=O)(=O)N4CCOCC4)ccc3F)cc(=O)oc2cc1O | -22.0% | ? | i | ? | 18.4µM* | i
CCN(C1CCCCC1)S(=O)(=O)c1ccc(OC)c(C)c1 | -4.8% | 1.0% | i | 16.4µM* | 14.6µM* | i
O=C1N[C@@H](c2ccccc2)COC(=O)[C@H](Cc2ccc(F)cc2)CC/C=C/C[C@H]1CC(=O)N(CCO)Cc1ccccc1 | ? | ? | i | 14.6µM* | 18.4µM* | i
Cc1ccc(NCC(=O)Nc2cccc(S(=O)(=O)N(C)C)c2)cc1S(=O)(=O)N1CCCCCC1 | ? | -19.4% | ? | 7.31µM* | 8.2µM* | ?
SMILES | HT1080 IDH1KD tx | HT1080NT lethal | KB-V1 MDR tox | TDP1 cell noCPT | TDP1 cell CPT | KB-3-1 cytotox
CCC(=O)N1CCC2(CC1)Oc1ccc(Cl)cc1C(=O)C21CC(c2ccc(Cl)cc2)=NO1 (stereo not given) | -2.8% | -3.6% | i | 13µM* | ? | i
CN(C)S(=O)(=O)c1ccc2c(c1)N(CC(=O)N1CCC(C(N)=O)CC1)CCS2 | . | . | i | . | . | i
O=C(OCC(=O)N1CCN(S(=O)(=O)c2ccc(Cl)cc2)CC1)c1ccc([N+](=O)[O-])o1 | 9.1% | 5.5% | i | ? | 18.4µM* | ?
COC(=O)Nc1ccc(S(=O)(=O)N2CCC(C)CC2)cc1 | -15.5% | 4.6% | i | -14.5% | -13.4% | ?
COc1ccccc1N1CC(C(=O)Nc2ccccc2N2CCCC2)CC1=O (stereo not given) | -13.0% | -4.9% | i | -4.5% | -27.9% | i
Cc1cc(C)c(S(=O)(=O)N2CCN(C(=O)c3ccc(-n4nc(C)c(Cl)c4C)cc3)CC2)c(C)c1 | -20.4% | -18.3% | i | 16.4µM* | 23.1µM* | ?
CC1=NN(c2nc(C)cc(C)n2)C(=O)C1CCC(C)C (stereo not given) | 10µM* | 7.94µM* | i | ? | ? | i
O=C(NCc1ccccc1)C(c1ccccc1F)N(C(=O)c1csnn1)C1CCCC1 (stereo not given) | -13.7% | 2.9% | i | -25.5% | -1.8% | i
CC(Sc1cn(CCNC(=O)c2ccccc2F)c2ccccc12)c1ccccc1 (stereo not given) | . | . | i | 20.6µM* | ? | i
CC1CCCN(c2nc3c(c(=O)n(C)c(=O)n3C)n2CCSc2nc3ccccc3o2)C1 (stereo not given) | 0.3% | -1.2% | 2.59µM* | 20.6µM* | 23.1µM* | i
CCOc1ccc(-n2c(C)cc(/C=N/N(C)C)c2C)cc1 | 0.3% | -7.5% | i | 7.31µM* | 9.2µM* | i
Clc1nc(CN2CCCCC2)nc2sc3c(c12)CCCC3 | -5.9% | -17.9% | i | 10.3µM* | ? | i
O=C(c1ccc2ccccc2c1)N1CCN(S(=O)(=O)/C=C/c2ccccc2)CC1 | -0.3% | -11.7% | i | 25.9µM* | 16.4µM* | i
COc1cccc(Cn2nnc(C(=O)Nc3ccc(C)cc3)c2N)c1 | 1.7% | 2.8% | i | -14.4% | -14.1% | i
COc1cc(NC(=O)Cc2cccs2)cc(OC)c1 | 22.8% | 17.1% | i | 18.4µM* | ? | i
CCOc1ccc(NC(=O)CN2CCN(CC(=O)Nc3cccc(F)c3)CC2)cc1 | -0.5% | -11.3% | i | -21.9% | ? | i
COC(=O)c1cccc(C(=O)NCc2nc(-c3ccccc3NC(C)=O)oc2C)c1 | . | . | . | -13.9% | 5.0%[9.04 µM] | .
COC(=O)Cc1c(C)nc2nc(NCc3ccc(Br)cc3)[nH]n2c1=O | . | . | ? | -5.8% | -14.3% | i
c1ccc(-c2noc(-c3ccc4c(c3)OCO4)n2)nc1 | 2.51µM* | 1.78µM* | 4.11µM* | 5.17µM* | 5.17µM* | 4.61µM*
CC(=O)Nc1cccc(OCCCNS(=O)(=O)c2ccc(C#N)cc2)c1 | 0.4% | 3.9% | i | ? | ? | i
O=C(c1cc([N+](=O)[O-])ccc1Cl)N1CCN(c2ccccc2)CC1 | 4.3% | 11.6% | i | -18.4% | 22.3% | i
COc1ccc2c(Sc3ccccc3)c(C(=O)NCCCN3CCCCC3)[nH]c2c1 | . | . | . | 18.4µM* | ? | .

Source: PubChem BioAssay
